The source made the active and inactive calls. Rule for the calls: active = hit-call score of the fitted dose curve at least 0.9, where 1 is the maximum; inactive = score below 0.9.

The results in this text go back to PubChem BioAssay (EPA / NIEHS).

Settings in all cases: mRNA level, 48 h; actives raise or lower the signal
Read-out in assay [1]: Nuclear factor NF-kappa-B p105 subunit (Homo sapiens) (UniProt P19838)
The assay is described as follows: LTEA_HepaRG_NFKB1: Life Technologies and Expression Analysis (LTEA) Assay for Nuclear Factor Kappa B Subunit 1 (NFKB1) using HepaRG (AID 2283521).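 For outcome: TaqMan qRT-PCR transcript normalised to ACTB GAPDH and POLR2A housekeeping genes.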 A digest of the protocol:
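Human HepaRG cells receive eight half-log concentrations, highest 100 uM, for 48 h. NFKB1 expression is then quantified by qRT-PCR and analysed for up- or down-regulation relative to 0.5% DMSO vehicle.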

Read-out in assay [2]: Protein phosphatase 2A (PPP2R4), PTPA (gene 5524)
The assay is described as follows: LTEA_HepaRG_PPP2R4: Life Technologies and Expression Analysis (LTEA) Assay for Protein phosphatase 2A (PPP2R4) using HepaRG (AID 2283522). In a few lines:
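Gene-expression endpoint in HepaRG hepatic cells: 48 h treatment across eight half-log concentrations up to 100 uM in 0.5% DMSO. PPP2R4 mRNA by qRT-PCR, normalized to three endogenous control genes.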

Read-out in assay [3]: Phosphatase and tensin (PTEN), PTEN (gene 5728)
The assay is described as follows: LTEA_HepaRG_PTEN: Life Technologies and Expression Analysis (LTEA) Assay for Phosphatase and tensin (PTEN) using HepaRG (AID 2283523). A digest of the protocol: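 HepaRG cells, 48 h after plating, exposed in duplicate for 48 h in serum-free induction medium to 8 half-log concentrations up to 100 uM (0.5% DMSO). PTEN mRNA by qRT-PCR, normalized to ACTB, GAPDH, POLR2A; bidirectional fit versus DMSO.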

Read-out in assay [4]: solute carrier (SLC22A1), SLC22A1 (gene 6580)
The assay is described as follows: LTEA_HepaRG_SLC22A1: Life Technologies and Expression Analysis (LTEA) Assay for solute carrier (SLC22A1) using HepaRG (AID 2283524). In a few lines:
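Differentiated human HepaRG cells in serum-free induction medium, exposed 48 h in duplicate to 8-point half-log series from 100 µM top in 0.5% DMSO. SLC22A1 mRNA by TaqMan qRT-PCR normalized to ACTB, GAPDH, POLR2A; bidirectional fit versus DMSO.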

Read-out in assay [5]: Pyruvate Dehydrogenase Kinase 4 (PDK4), PDK4 (gene 5166)
The assay is described as follows: LTEA_HepaRG_PDK4: Life Technologies and Expression Analysis (LTEA) Assay for Pyruvate Dehydrogenase Kinase 4 (PDK4) using HepaRG (AID 2283525). In a few lines:
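HepaRG cells plated 48 h, then switched to serum-free induction medium and exposed in duplicate for 48 h to 8 half-log concentrations from 100 uM in 0.5% DMSO. PDK4 mRNA measured by qRT-PCR, normalized to ACTB, GAPDH and POLR2A; bidirectional fit versus DMSO.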

Read-out in assay [6]: NAD(P)H dehydrogenase [quinone] 1 (NQO1), NQO1 (gene 1728)
The assay is described as follows: LTEA_HepaRG_NQO1: Life Technologies and Expression Analysis (LTEA) Assay for NAD(P)H dehydrogenase [quinone] 1 (NQO1) using HepaRG (AID 2283526). In a few lines: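 Human HepaRG hepatic cells received chemicals for 48 h in serum-free induction medium with 0.5% DMSO, up to 100 uM. Expression was assessed by TaqMan qRT-PCR against housekeeping controls and fitted bidirectionally against DMSO.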

Read-out in assay [7]: Nuclear factor erythroid 2-related factor 2 (Homo sapiens) (UniProt Q16236)
The assay is described as follows: LTEA_HepaRG_NFE2L2: Life Technologies and Expression Analysis (LTEA) Assay for Nuclear factor erythroid 2-related factor 2 (NFE2L2) Transcription Factor using HepaRG (AID 2283527).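 Note: TaqMan qRT-PCR transcript level normalised to ACTB GAPDH and POLR2A housekeeping genes.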 A digest of the protocol:
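Differentiated human HepaRG cells, serum-free induction medium, exposed 48 h in duplicate to eight half-log concentrations up to 100 uM in 0.5% DMSO. NFE2L2 mRNA by Fluidigm TaqMan qRT-PCR, normalised to ACTB, GAPDH, POLR2A; bidirectional change versus DMSO.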

Read-out in assay [8]: succinate dehydrogenase complex iron sulfur subunit B (SDHB), SDHB (gene 6390)
The assay is described as follows: LTEA_HepaRG_SDHB: Life Technologies and Expression Analysis (LTEA) Assay for succinate dehydrogenase complex iron sulfur subunit B (SDHB) using HepaRG (AID 2283528). In a few lines: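 A human HepaRG culture in serum-free induction medium received test chemicals for 48 h over an eight-point range capped at 100 uM. SDHB expression change was quantified by qRT-PCR.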

Read-out in assay [9]: Signal transducer and activator of transcription 3 (Homo sapiens) (UniProt P40763)
The assay is described as follows: LTEA_HepaRG_STAT3: Life Technologies and Expression Analysis (LTEA) Assay for Signal transducer and activator of transcription (STAT3) using HepaRG (AID 2283529). A digest of the protocol:
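Differentiated HepaRG cells, serum-free induction medium, dosed 48 h in duplicate, 8 half-log concentrations from 100 uM in 0.5% DMSO. STAT3 mRNA by qRT-PCR, normalised to ACTB, GAPDH, POLR2A; bidirectional fit versus DMSO.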

Read-out in assay [10]: solute carrier (SLCO1B1), SLCO1B1 (gene 10599)
The assay is described as follows: LTEA_HepaRG_SLCO1B1: Life Technologies and Expression Analysis (LTEA) Assay for solute carrier (SLCO1B1) using HepaRG (AID 2283530). A digest of the protocol: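 Gain or loss of SLCO1B1 mRNA is fitted against the 0.5% DMSO vehicle in human HepaRG liver cells treated 48 h at up to 100 uM in half-log steps. Expression comes from qRT-PCR normalized to endogenous controls.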

Read-out in assay [11]: sulfotransferase 2A1 (SULT2A1), SULT2A1 (gene 6822)
The assay is described as follows: LTEA_HepaRG_SULT2A1: Life Technologies and Expression Analysis (LTEA) Assay for sulfotransferase 2A1 (SULT2A1) using HepaRG (AID 2283531). In a few lines:
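Cells were plated and cultured 48 h, switched to serum-free induction medium, then dosed in duplicate for 48 h (8 concentrations, max 100 uM). RNA was isolated and SULT2A1 expression measured by qRT-PCR; gain or loss of signal fitted relative to DMSO.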

Read-out in assay [12]: Transforming Growth Factor (TGFA), TGFA (gene 7039)
The assay is described as follows: LTEA_HepaRG_TGFA: Life Technologies and Expression Analysis (LTEA) Assay for Transforming Growth Factor (TGFA) using HepaRG (AID 2283532). A digest of the protocol: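 Differentiated HepaRG cells exposed 48 hours in serum-free induction medium, 0.5% DMSO vehicle, 8-point half-log series from 100 uM, in duplicate. TGFA mRNA by TaqMan qRT-PCR, normalised to ACTB, GAPDH, POLR2A; bidirectional fit versus DMSO.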

Read-out in assay [13]: Transforming Growth Factor (TGFB1), TGFB1 (gene 7040)
The assay is described as follows: LTEA_HepaRG_TGFB1: Life Technologies and Expression Analysis (LTEA) Assay for Transforming Growth Factor (TGFB1) Transporter using HepaRG (AID 2283533). A digest of the protocol: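 Expression change of TGFB1 in human HepaRG cells is measured after a 48 h chemical exposure, up to 100 uM in 0.5% DMSO vehicle. Curves are fitted in both directions relative to the DMSO baseline.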

Read-out in the next assay: TIMP1, TIMP1 (gene 7076)
The assay is described as follows: LTEA_HepaRG_TIMP1: Life Technologies and Expression Analysis (LTEA) Assay for TIMP1 using HepaRG (AID 2283534).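 Note: TaqMan qRT-PCR signal normalized to ACTB GAPDH and POLR2A housekeeping genes.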 In a few lines: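 We dosed human liver HepaRG cultures for 48 hours with up to 100 uM test chemical and measured TIMP1 expression by qRT-PCR. Activity in either direction is fitted relative to the 0.5% DMSO vehicle.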

Read-out in assay [14]: Tumor necrosis factor receptor 1 (TNFRSF1A), TNFRSF1A (gene 7132)
The assay is described as follows: LTEA_HepaRG_TNFRSF1A: Life Technologies and Expression Analysis (LTEA) Assay for Tumor necrosis factor receptor 1 (TNFRSF1A) using HepaRG (AID 2283535). A digest of the protocol: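 Expression of TNFRSF1A in human HepaRG liver cells was measured by qRT-PCR 48 h after chemical dosing (maximum 100 uM). Bidirectional curve fitting used 0.5% DMSO as baseline.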

Read-out in assay [15]: Thyroid Hormone Responsive (THRSP), THRSP (gene 7069)
The assay is described as follows: LTEA_HepaRG_THRSP: Life Technologies and Expression Analysis (LTEA) Assay for Thyroid Hormone Responsive (THRSP) using HepaRG (AID 2283536). A digest of the protocol:
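Differentiated HepaRG cells treated 48 h in serum-free induction medium with 8 half-log concentrations up to 100 uM (0.5% DMSO), duplicates. THRSP mRNA by TaqMan qRT-PCR normalised to ACTB, GAPDH, POLR2A; bidirectional fit versus DMSO.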

Read-out in assay [16]: UDP glucuronosyltransferase (UGT1A1), UGT1A1 (gene 54658)
The assay is described as follows: LTEA_HepaRG_UGT1A1: Life Technologies and Expression Analysis (LTEA) Assay for UDP glucuronosyltransferase (UGT1A1) using HepaRG (AID 2283538). In a few lines:
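Human liver HepaRG cultures receive test chemical for 48 h, up to 100 uM in 0.5% DMSO, with phenobarbital induction controls. UGT1A1 mRNA is measured by qRT-PCR and normalized to ACTB, GAPDH and POLR2A.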

Read-out in assay [17]: UDP glucuronosyltransferase (UGT1A6), UGT1A6 (gene 54578)
The assay is described as follows: LTEA_HepaRG_UGT1A6: Life Technologies and Expression Analysis (LTEA) Assay for UDP glucuronosyltransferase (UGT1A6) using HepaRG (AID 2283539). In a few lines:
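Endpoint is UGT1A6 transcript induction or loss in a human liver cell line, quantified by TaqMan qRT-PCR 48 h after dosing. Concentrations ran from 100 uM downward in half-log steps in 0.5% DMSO; activity was fitted in both directions versus vehicle.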

Read-out in assay [18]: X-box binding protein 1 (XBP1), XBP1 (gene 7494)
The assay is described as follows: LTEA_HepaRG_XBP1: Life Technologies and Expression Analysis (LTEA) Assay for X-box binding protein 1 (XBP1) using HepaRG (AID 2283540). In a few lines:
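Human HepaRG monolayers receive test chemical for 48 h across an eight-point half-log series starting at 100 uM. XBP1 mRNA gain or loss is scored against DMSO by qRT-PCR.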

Read-out in assay [19]: Cellular tumor antigen p53 (Homo sapiens) (UniProt P04637)
The assay is described as follows: LTEA_HepaRG_TP53: Life Technologies and Expression Analysis (LTEA) Assay for Tumor Protein P53 (TP53) using HepaRG (AID 2283537). In a few lines:
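Gain or loss of TP53 mRNA signal is scored relative to 0.5% DMSO after 48 h chemical treatment of HepaRG liver cells, tested in duplicate at eight half-log concentrations up to 100 uM.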

Sequence of Signal transducer and activator of transcription 3 (Homo sapiens) (P40763 whole entry, looked up): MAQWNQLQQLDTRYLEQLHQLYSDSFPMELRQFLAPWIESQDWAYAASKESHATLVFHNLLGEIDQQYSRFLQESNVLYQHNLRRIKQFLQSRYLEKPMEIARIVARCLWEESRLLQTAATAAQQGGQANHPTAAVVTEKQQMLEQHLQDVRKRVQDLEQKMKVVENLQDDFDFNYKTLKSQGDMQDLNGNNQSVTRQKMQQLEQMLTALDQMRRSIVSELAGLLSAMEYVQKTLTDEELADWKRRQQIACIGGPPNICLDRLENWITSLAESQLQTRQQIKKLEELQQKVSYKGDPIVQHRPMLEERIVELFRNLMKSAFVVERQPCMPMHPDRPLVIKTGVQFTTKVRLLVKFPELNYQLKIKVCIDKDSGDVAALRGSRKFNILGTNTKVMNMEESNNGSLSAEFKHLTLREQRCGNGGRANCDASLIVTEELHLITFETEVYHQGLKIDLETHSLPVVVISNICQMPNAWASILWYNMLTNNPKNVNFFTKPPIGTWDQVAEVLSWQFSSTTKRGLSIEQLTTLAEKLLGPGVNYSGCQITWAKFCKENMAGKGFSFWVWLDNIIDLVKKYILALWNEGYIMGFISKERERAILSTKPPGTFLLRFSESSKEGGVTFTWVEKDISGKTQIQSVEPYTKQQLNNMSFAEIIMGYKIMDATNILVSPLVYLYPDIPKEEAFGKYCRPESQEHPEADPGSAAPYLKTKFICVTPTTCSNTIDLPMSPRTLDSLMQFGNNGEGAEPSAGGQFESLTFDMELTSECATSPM
Sequence of Nuclear factor NF-kappa-B p105 subunit (Homo sapiens) (P19838 whole entry, looked up): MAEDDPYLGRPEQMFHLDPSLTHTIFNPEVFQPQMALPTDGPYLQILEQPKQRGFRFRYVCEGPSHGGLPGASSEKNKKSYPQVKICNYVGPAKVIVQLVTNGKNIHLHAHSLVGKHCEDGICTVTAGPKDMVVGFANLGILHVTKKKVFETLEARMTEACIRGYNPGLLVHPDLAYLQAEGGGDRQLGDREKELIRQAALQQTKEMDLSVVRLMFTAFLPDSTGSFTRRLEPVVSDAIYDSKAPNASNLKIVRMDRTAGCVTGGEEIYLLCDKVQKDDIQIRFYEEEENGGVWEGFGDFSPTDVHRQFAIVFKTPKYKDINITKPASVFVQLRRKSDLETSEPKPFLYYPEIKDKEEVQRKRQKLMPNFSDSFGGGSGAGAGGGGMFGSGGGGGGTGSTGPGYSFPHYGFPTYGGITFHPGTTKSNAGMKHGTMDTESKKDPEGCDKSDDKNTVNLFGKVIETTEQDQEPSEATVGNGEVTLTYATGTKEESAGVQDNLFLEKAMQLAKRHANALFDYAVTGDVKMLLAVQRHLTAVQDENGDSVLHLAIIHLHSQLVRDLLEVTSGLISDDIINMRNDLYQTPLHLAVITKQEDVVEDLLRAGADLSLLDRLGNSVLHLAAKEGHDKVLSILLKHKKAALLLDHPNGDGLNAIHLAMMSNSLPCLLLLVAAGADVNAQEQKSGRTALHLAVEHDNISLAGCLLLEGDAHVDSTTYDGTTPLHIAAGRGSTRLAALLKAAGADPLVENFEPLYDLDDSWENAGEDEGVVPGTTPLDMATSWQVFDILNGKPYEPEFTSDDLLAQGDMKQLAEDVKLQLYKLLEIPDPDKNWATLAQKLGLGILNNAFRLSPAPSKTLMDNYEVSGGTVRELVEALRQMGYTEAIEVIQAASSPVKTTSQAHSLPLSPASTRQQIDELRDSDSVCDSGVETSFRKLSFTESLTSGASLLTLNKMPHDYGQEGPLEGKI
Sequence of Nuclear factor erythroid 2-related factor 2 (Homo sapiens) (Q16236 whole entry, looked up): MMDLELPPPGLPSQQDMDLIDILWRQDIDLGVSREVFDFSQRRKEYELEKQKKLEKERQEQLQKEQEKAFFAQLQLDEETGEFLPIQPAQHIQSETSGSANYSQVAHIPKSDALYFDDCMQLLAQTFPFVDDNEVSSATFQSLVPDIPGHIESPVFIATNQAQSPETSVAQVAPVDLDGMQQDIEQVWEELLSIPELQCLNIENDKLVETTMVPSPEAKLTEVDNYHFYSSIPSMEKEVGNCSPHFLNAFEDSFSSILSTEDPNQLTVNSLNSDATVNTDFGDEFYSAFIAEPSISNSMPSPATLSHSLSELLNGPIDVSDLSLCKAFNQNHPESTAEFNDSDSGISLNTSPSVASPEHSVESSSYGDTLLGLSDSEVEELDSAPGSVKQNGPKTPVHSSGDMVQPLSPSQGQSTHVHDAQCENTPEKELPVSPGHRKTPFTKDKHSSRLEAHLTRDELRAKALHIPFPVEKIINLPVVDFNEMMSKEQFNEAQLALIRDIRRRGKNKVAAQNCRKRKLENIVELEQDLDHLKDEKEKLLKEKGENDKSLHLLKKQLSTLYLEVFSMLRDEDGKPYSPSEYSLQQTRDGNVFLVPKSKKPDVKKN
Sequence of Cellular tumor antigen p53 (Homo sapiens) (P04637 whole entry, looked up): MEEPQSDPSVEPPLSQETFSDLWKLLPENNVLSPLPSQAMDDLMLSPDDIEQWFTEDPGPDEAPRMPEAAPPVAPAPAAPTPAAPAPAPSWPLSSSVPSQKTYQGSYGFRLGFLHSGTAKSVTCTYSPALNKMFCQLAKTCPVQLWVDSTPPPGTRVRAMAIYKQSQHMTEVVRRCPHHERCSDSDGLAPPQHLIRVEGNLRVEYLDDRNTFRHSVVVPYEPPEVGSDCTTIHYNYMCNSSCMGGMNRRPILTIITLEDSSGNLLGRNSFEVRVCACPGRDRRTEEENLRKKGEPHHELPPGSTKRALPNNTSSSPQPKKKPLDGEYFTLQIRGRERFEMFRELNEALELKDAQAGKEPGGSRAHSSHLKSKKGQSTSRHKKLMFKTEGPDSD

For the compound `Nc1cccc2c(N)cccc12`, the call in [1], in assay [2], in assay [3], in [5], in assay [6] and in assay [7] was inactive. The outcome in assay [8] was “inactive”; in assay [9], “inactive”; in assay [11], “inactive”; in assay [12], “inactive”; in [13] it was “inactive”; with TIMP1, TIMP1 (gene 7076), “inactive”. Moreover, the compound was called inactive in assay [14], in [16], in assay [17] and in assay [18]. The AC50 in assay [4] is 50 µM (active); in [10] it was 9.92 µM (active); in assay [15] it was 10.9 µM (active).

In the case of `CC(C)(C)c1ccc(O)c(C(C)(C)C)c1`, the AC50 in assay [1] was 0.162 µM (active); in assay [9] it was 9.92 µM (active); in assay [14], 50 µM (active). Moreover, the outcome in [3], in [4], in assay [5], in [6], in assay [7] and in [8] was inactive. For the same compound, the outcome in assay [10] was “inactive”; in assay [11], “inactive”; in assay [13], “inactive”; with TIMP1, TIMP1 (gene 7076) it was “inactive”; in assay [15], “inactive”; in assay [19], “inactive”. Further, the result in [16], in [17] and in assay [18] was inactive.

Take `N#C[C@@H]1CC(F)(F)CN1C(=O)CNC1CC2CCC(C1)N2c1ncccn1` (stereo partly drawn): the figures for the AC50 in [1] and in assay [9] were 1.8 µM (active) and 12.5 µM (active), respectively. Besides, the compound was called inactive in assay [2], in assay [3], in assay [4], in [5], in [6] and in [7]. Besides, the outcome is “inactive” in assay [8]; “inactive” in assay [10]; “inactive” in assay [11]; “inactive” in [13]; “inactive” in the assay with TIMP1, TIMP1 (gene 7076); “inactive” in assay [14]. Moreover, the outcome in assay [15], in [16], in [17] and in assay [18] was inactive.

As to `O=C(OCCOCCOC(=O)c1ccccc1)c1ccccc1`, the result in assay [1], in assay [3], in assay [4], in assay [5], in assay [6] and in assay [7] was inactive. The compound was classed as inactive in assay [8], in assay [9], in assay [10], in assay [11], in assay [12] and in assay [13]. In addition, the outcome is “inactive” in the assay with TIMP1, TIMP1 (gene 7076); “inactive” in assay [14]; “inactive” in assay [15]; “inactive” in [16]; “inactive” in assay [17]; “inactive” in assay [18].

For orientation: AC50 means the concentration giving half of the maximal activity seen.
